# Article PMC7862700, “An all-to-all approach to the identification of sequence-specific readers for epigenetic DNA modifications on cytosine”
# Columns and labels:
# Test in all cases: DAPPL (digital affinity profiling via proximity ligation, sequencing); 10 mM Tris-HCl pH 7.5, 50 mM NaCl, 1 mM DTT, 4% glycerol, room temperature, 30 min; GST-TFs on glutathione beads, 16-mer random dsDNA library, 0.1% formaldehyde crosslink after washing; high values mean tight binding
# FLI1 = target: T1, FLI1 (Homo sapiens, UniProt Q01543 1-452); conditions: protein: recombinant; tags: N-terminal GST; dsDNA, one strand shown
# T1 sequence: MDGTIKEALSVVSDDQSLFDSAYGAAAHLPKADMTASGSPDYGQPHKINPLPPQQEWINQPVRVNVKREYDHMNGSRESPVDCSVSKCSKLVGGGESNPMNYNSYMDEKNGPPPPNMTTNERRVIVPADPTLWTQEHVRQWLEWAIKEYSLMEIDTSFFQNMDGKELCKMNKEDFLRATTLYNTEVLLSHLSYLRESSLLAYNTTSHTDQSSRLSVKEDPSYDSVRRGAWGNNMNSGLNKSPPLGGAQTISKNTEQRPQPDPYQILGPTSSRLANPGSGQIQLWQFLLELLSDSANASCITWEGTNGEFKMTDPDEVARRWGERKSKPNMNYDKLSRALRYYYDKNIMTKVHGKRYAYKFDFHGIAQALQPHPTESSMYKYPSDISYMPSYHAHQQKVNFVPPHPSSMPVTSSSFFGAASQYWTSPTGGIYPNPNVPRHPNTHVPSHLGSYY
# In short: (§1)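 Pools of DNA-barcoded human transcription factors, expressed in yeast as GST fusions on glutathione beads and combined with a tag-only sample, were incubated with 200 nmole of a 16-mer random double-stranded DNA library. Incubation took 30 min at room temperature in Tris/NaCl/DTT/glycerol buffer and was followed by washing, 0.1% formaldehyde crosslinking, proximity ligation (BsaI/T4 ligase, 1 h, 37 °C), PCR amplification and sequencing on an Illumina NextSeq500. Binding signal is the ratio of a hexamer's read frequency for a factor to its frequency for the tag-only sample.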
# ELK1 = target: T2, ELK1 (Homo sapiens, UniProt P19419 1-428); conditions: protein: recombinant; tags: N-terminal GST; dsDNA, one strand shown
# T2 sequence: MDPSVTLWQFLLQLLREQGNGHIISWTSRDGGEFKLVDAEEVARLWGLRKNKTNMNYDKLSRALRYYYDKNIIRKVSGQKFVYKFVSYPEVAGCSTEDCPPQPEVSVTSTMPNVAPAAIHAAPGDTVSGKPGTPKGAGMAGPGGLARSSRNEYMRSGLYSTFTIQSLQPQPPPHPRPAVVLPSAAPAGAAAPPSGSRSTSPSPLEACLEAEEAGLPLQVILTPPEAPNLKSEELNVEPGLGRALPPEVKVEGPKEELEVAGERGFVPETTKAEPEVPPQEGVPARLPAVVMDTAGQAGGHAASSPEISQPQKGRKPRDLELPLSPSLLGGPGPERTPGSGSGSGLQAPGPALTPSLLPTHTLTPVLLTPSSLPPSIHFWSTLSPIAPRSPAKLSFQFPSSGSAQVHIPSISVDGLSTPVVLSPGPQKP
# In short: as §1
# GABPA = target: T3, GABPA (Homo sapiens, UniProt Q06546 1-454); conditions: protein: recombinant; tags: N-terminal GST; dsDNA, one strand shown
# T3 sequence: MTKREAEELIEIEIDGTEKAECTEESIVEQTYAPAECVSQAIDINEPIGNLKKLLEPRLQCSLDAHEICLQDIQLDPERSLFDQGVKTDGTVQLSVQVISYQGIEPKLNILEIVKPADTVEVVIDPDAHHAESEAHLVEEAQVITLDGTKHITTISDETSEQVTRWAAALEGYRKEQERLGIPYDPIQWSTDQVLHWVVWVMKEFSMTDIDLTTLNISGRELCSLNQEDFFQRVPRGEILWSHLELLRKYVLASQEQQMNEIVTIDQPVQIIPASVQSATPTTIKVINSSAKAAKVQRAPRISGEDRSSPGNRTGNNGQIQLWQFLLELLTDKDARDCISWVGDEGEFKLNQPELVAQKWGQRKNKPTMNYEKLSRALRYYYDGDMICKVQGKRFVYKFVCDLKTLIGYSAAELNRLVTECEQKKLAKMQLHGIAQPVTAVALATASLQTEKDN
# In short: as §1
# ERG = target: T4, ERG (Homo sapiens, UniProt P11308 1-479); conditions: protein: recombinant; tags: N-terminal GST; dsDNA, one strand shown
# T4 sequence: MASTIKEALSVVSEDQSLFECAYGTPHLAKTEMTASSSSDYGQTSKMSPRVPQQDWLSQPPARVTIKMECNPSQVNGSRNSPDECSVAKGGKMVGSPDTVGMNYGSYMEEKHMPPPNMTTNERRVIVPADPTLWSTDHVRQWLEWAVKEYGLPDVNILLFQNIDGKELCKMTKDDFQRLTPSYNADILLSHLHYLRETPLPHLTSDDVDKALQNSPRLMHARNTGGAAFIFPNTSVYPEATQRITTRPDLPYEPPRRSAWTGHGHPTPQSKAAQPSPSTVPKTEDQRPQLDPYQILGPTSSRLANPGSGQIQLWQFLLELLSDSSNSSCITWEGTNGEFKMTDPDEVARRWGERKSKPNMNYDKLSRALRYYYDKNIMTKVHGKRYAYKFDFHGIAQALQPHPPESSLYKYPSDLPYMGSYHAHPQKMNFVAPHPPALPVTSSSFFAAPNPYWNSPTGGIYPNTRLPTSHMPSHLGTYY
# In short: as §1
# ELF1 = ELF1 (Homo sapiens, UniProt P32519 1-619); conditions: protein: recombinant; tags: N-terminal GST; dsDNA, one strand shown
# Chain of ELF1 (P32519 whole entry): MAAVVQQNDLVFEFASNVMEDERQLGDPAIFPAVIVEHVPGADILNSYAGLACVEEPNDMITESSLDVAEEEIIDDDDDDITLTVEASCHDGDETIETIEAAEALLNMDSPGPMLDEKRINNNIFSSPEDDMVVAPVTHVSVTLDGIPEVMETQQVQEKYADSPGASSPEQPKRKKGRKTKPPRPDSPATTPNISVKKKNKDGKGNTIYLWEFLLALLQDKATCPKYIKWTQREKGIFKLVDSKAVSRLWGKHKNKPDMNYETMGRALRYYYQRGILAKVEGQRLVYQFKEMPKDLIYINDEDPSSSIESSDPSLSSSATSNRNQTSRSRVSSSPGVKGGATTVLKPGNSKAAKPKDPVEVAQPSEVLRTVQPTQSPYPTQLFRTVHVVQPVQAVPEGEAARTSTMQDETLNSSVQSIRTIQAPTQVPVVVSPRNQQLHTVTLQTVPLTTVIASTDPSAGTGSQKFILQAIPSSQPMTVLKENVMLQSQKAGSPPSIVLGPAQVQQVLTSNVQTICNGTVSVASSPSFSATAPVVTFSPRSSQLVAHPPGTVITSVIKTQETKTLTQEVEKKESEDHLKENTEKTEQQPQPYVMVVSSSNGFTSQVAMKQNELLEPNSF
# In short: as §1
# EHF = target: T5, EHF (Homo sapiens, UniProt Q9NZC4 1-300); conditions: protein: recombinant; tags: N-terminal GST; dsDNA, one strand shown
# T5 sequence: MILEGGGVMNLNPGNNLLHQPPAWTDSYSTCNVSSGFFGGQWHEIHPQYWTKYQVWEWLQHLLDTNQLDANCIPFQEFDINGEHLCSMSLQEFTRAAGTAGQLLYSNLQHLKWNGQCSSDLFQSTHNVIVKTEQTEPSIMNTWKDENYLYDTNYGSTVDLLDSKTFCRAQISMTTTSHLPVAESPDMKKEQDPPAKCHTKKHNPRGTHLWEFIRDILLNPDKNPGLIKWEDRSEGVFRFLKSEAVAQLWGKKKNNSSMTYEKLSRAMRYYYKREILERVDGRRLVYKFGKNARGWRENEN
# In short: as §1
# SPI1 = SPI1 (Homo sapiens, UniProt P17947 1-270); conditions: protein: recombinant; tags: N-terminal GST; dsDNA, one strand shown
# In short: as §1
# SPIB = SPIB (Homo sapiens, UniProt Q01892 1-262); conditions: protein: recombinant; tags: N-terminal GST; dsDNA, one strand shown
# Chain of SPIB (Q01892 whole entry): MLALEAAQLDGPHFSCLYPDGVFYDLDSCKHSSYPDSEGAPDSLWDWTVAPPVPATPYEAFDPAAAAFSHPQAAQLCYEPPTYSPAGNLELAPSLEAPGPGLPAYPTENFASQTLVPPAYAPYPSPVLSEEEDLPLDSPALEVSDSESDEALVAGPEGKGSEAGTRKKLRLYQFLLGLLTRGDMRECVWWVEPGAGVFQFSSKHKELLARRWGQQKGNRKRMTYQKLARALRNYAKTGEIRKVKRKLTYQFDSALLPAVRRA
# In short: as §1
# ELK3 = target: T6, ELK3 (Homo sapiens, UniProt P41970 1-407); conditions: protein: recombinant; tags: N-terminal GST; dsDNA, one strand shown
# T6 sequence: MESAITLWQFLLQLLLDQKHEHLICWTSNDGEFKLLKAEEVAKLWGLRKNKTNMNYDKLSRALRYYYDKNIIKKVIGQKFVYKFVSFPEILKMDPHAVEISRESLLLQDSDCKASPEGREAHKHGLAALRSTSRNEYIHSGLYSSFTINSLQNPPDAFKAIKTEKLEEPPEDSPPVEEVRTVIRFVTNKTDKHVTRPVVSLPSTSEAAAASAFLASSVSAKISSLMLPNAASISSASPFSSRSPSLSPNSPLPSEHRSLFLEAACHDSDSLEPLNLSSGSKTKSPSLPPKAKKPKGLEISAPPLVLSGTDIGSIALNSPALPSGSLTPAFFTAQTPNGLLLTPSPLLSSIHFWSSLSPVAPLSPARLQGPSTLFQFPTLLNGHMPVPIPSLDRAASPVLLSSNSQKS
# In short: as §1
# FEV = target: T7, FEV (Homo sapiens, UniProt Q99581 1-238); conditions: protein: recombinant; tags: N-terminal GST; dsDNA, one strand shown
# T7 sequence: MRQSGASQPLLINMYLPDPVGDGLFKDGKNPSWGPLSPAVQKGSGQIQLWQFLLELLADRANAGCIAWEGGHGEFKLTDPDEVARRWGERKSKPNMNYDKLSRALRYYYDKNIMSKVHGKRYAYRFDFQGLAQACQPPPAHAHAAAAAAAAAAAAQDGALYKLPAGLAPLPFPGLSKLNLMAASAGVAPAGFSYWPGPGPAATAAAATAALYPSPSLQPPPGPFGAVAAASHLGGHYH
# In short: as §1
# ETV5 = ETV5 (Homo sapiens, UniProt P41161 1-510); conditions: protein: recombinant; tags: N-terminal GST; dsDNA, one strand shown
# Chain of ETV5 (P41161 whole entry): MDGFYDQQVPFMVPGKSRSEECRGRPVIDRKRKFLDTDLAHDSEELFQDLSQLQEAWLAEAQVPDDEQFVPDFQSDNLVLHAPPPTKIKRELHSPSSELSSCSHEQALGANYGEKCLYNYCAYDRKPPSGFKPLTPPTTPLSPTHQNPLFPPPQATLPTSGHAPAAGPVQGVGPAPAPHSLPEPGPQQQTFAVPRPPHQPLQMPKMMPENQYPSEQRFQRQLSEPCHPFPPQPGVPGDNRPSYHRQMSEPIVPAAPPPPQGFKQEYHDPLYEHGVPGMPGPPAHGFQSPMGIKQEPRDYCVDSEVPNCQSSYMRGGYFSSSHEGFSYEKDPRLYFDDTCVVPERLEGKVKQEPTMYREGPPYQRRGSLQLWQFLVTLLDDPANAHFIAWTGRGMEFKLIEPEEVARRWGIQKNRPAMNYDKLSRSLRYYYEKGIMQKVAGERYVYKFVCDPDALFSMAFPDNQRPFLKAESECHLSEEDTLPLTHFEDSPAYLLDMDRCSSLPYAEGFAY
# In short: as §1
# HSF1 = HSF1 (Homo sapiens, UniProt Q00613 1-529); conditions: protein: recombinant; tags: N-terminal GST; chain copies: 3; dsDNA, one strand shown
# Chain of HSF1 (Q00613 whole entry): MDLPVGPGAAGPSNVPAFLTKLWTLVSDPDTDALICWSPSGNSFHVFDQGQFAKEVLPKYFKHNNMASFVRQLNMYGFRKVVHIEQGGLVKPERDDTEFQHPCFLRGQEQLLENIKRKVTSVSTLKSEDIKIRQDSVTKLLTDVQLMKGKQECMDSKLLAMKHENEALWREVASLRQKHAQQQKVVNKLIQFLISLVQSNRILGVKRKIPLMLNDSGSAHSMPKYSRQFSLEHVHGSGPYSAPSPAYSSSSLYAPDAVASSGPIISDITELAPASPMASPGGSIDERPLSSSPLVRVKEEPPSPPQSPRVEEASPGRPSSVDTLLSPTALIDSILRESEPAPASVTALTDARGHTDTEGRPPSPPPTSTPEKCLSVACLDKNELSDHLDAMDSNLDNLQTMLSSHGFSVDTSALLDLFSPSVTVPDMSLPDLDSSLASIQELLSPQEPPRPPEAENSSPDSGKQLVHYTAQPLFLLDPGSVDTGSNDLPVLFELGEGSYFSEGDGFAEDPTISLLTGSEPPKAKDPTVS
# In short: as §1
# SPIC = target: T8, SPIC (Homo sapiens, UniProt Q8N5J4 1-248); conditions: protein: recombinant; tags: N-terminal GST; dsDNA, one strand shown
# T8 sequence: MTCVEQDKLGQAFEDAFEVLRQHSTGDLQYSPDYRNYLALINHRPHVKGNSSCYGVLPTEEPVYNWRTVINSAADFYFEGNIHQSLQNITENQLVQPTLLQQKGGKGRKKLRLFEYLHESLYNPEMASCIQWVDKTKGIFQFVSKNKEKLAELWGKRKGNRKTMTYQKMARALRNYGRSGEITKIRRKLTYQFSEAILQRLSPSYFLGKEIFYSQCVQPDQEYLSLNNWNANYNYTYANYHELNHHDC
# In short: as §1
# ELF4 = ELF4 (Homo sapiens, UniProt Q99607 1-663); conditions: protein: recombinant; tags: N-terminal GST; dsDNA, one strand shown
# Chain of ELF4 (Q99607 whole entry): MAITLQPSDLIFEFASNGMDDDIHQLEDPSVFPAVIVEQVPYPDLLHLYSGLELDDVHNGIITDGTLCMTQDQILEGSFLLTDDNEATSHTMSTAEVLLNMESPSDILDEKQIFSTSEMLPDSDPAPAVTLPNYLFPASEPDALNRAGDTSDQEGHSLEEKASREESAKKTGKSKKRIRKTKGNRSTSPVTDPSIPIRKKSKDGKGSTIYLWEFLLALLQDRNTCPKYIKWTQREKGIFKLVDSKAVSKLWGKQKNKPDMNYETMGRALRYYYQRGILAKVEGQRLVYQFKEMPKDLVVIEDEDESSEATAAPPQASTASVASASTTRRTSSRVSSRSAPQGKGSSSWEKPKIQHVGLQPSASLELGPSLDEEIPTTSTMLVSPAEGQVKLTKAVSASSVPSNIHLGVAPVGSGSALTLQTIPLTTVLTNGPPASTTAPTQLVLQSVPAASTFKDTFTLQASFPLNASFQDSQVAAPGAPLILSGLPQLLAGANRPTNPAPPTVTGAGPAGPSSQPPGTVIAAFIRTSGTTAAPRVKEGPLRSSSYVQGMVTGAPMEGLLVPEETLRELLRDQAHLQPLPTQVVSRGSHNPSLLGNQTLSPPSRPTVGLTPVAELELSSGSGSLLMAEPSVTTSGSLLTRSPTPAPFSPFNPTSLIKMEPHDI
# In short: as §1
# ELK4 = target: T9, ELK4 (Homo sapiens, UniProt P28324-2 1-405); conditions: protein: recombinant; tags: N-terminal GST; dsDNA, one strand shown
# T9 sequence: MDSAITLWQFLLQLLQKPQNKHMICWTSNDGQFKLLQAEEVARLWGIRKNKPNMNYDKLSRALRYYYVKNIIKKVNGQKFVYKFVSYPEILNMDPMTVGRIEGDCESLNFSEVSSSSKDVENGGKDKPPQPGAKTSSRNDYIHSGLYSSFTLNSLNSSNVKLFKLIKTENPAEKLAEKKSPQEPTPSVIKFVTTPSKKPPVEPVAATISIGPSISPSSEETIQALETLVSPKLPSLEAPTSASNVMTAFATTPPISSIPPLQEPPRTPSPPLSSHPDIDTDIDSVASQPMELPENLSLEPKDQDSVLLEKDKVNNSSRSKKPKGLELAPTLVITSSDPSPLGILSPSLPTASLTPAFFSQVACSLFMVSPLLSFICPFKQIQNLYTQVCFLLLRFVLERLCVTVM
# In short: as §1
# ETV2 = target: T10, ETV2 (Homo sapiens, UniProt O00321 1-342); conditions: protein: recombinant; tags: N-terminal GST; dsDNA, one strand shown
# T10 sequence: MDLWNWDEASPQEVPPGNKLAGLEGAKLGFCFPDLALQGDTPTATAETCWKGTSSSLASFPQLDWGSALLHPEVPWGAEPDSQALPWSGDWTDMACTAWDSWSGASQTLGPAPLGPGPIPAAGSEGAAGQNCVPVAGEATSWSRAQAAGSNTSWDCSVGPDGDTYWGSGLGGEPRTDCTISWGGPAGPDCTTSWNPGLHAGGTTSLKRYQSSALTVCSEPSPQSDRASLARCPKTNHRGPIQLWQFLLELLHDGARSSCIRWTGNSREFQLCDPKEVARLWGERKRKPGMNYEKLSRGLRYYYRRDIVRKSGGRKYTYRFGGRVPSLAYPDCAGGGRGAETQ
# In short: as §1
# ELF3 = target: T11, ELF3 (Homo sapiens, UniProt P78545 1-371); conditions: protein: recombinant; tags: N-terminal GST; dsDNA, one strand shown
# T11 sequence: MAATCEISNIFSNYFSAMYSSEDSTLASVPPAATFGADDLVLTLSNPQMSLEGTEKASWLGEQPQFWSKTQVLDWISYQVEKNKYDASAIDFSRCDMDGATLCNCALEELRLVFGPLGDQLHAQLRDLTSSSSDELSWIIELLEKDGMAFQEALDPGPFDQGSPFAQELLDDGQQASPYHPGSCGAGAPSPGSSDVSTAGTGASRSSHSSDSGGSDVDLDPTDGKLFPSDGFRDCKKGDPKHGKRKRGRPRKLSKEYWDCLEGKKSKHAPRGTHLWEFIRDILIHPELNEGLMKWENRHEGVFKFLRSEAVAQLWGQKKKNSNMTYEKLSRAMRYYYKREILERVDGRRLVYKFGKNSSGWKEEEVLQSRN
# In short: as §1
# CRX = CRX (Homo sapiens, UniProt O43186 1-299); conditions: protein: recombinant; tags: N-terminal GST; dsDNA, one strand shown
# Chain of CRX (O43186 whole entry): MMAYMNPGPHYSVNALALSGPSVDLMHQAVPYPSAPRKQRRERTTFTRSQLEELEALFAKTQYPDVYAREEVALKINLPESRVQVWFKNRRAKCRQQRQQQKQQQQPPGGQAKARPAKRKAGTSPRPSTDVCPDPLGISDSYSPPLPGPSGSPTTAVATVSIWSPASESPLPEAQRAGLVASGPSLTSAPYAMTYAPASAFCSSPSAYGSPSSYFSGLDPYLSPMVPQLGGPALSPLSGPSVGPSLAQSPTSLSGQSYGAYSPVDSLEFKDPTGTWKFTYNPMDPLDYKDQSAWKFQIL
# In short: as §1
# ETV1 = ETV1 (Homo sapiens, UniProt P50549 1-477); conditions: protein: recombinant; tags: N-terminal GST; dsDNA, one strand shown
# Chain of ETV1 (P50549 whole entry): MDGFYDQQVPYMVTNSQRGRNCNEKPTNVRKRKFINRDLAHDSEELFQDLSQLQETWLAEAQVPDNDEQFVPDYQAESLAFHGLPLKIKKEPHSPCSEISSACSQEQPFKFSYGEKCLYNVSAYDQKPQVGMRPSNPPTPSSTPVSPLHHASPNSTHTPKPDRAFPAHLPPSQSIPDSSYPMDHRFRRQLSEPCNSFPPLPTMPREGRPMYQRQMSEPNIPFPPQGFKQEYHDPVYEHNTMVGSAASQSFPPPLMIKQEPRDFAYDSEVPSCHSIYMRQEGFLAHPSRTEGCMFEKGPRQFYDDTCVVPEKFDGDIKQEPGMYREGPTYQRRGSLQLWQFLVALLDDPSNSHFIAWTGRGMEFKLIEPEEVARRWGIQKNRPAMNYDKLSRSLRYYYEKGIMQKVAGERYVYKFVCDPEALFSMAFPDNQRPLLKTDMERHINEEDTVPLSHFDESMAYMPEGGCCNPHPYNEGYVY
# In short: as §1
sequence,measurement,setting,value
TCTTCG,binding signal,FLI1,"1.45 fold enrichment (6-mer frequency, TF over GST control)"
same,binding signal,ELK1,"1.49 fold enrichment (6-mer frequency, TF over GST control)"
same,binding signal,GABPA,"1.45 fold enrichment (6-mer frequency, TF over GST control)"
same,binding signal,ERG,"1.41 fold enrichment (6-mer frequency, TF over GST control)"
same,binding signal,ELF1,"1.51 fold enrichment (6-mer frequency, TF over GST control)"
same,binding signal,EHF,"1.31 fold enrichment (6-mer frequency, TF over GST control)"
same,binding signal,SPI1,"1.47 fold enrichment (6-mer frequency, TF over GST control)"
same,binding signal,SPIB,"1.57 fold enrichment (6-mer frequency, TF over GST control)"
same,binding signal,ELK3,"1.49 fold enrichment (6-mer frequency, TF over GST control)"
same,binding signal,FEV,"1.49 fold enrichment (6-mer frequency, TF over GST control)"
same,binding signal,ETV5,"1.51 fold enrichment (6-mer frequency, TF over GST control)"
same,binding signal,HSF1,"1.97 fold enrichment (6-mer frequency, TF over GST control)"
same,binding signal,SPIC,"1.38 fold enrichment (6-mer frequency, TF over GST control)"
same,binding signal,ELF4,"1.49 fold enrichment (6-mer frequency, TF over GST control)"
same,binding signal,ELK4,"1.45 fold enrichment (6-mer frequency, TF over GST control)"
same,binding signal,ETV2,"1.5 fold enrichment (6-mer frequency, TF over GST control)"
same,binding signal,ELF3,"1.47 fold enrichment (6-mer frequency, TF over GST control)"
same,binding signal,CRX,"1.61 fold enrichment (6-mer frequency, TF over GST control)"
same,binding signal,ETV1,"1.47 fold enrichment (6-mer frequency, TF over GST control)"
